This is part of a sample that, as a whole, favours compounds with a hit. Of some 83,000 tested, about 20% had one in any assay.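 Treatment: one concentration, 48 hours, 96-well format. Scoring: percent growth, with anything below 10 considered active.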 Unmarked numbers belong to inactive results. Calls of active or inactive are those of the source.

Common to all, as to test: NCI-60 one-dose screen, 48 h (100 = growth as untreated, 0 = no growth, -100 = all killed)
What all share (details): 10 µM unless noted

The test system of experiment [1] is T-47D breast.
For experiment [2], the system named is BT-549 breast.
In experiment [3] the test system is MDA-MB-435 melanoma.
Experiment [4] deals with SW-620 colon.
Experiment [5] relates to MCF7 breast.
Experiment [6] concerns HCT-116 colon.
Experiment [7] deals with HCC-2998 colon.
In experiment [8] the test system is KM12 colon.

`O=C(CCl)Oc1ccc(-c2ccccc2)c(Br)c1`: the growth in experiment [1] is 103%; in experiment [2], 104%; in experiment [3] it was 104%; in experiment [4] it was 104%; in experiment [5] it was 103%; in experiment [6], 108%. The growth in experiment [7] is 109%; in experiment [8] it was 104%.

`O=C1NC(=S)N[C@H]1CC(=O)n1cnc2ccccc21`: the growth in experiment [1] was 99.6%; in experiment [2] it was 102%; in experiment [3], 105%; in experiment [4], 97.2%; in experiment [5], 68.7%; in experiment [6], 104%. The values for the growth in experiment [7] and in experiment [8] were 103% and 100%, respectively.

On to `O=C(NCCN1CCOCC1)Nc1ccc(-c2cc3c(Nc4ccc(Oc5cccc(C(F)(F)F)c5)c(Cl)c4)ncnc3s2)cc1`, for which the growth in experiment [1] is -1.15% (active); in experiment [2], 40%; in experiment [3], 1.05% (active); in experiment [4], -46.8% (active); in experiment [5] it was -2.16% (active); in experiment [6], -13% (active). For the same compound, the growth in experiment [7] was 5.37% (active); in experiment [8], -65% (active).

With `O=C(O)c1ccc(NC(=O)c2ccc(-c3cccc([N+](=O)[O-])c3)o2)cc1`, the growth is 102% in experiment [1]; 107% in experiment [2]; 100% in experiment [3]; 96% in experiment [4]; 89.8% in experiment [5]; 105% in experiment [6]. For the same compound, the results for the growth in experiment [7] and in experiment [8] were 99.3% and 99.5%, respectively.

Turning to `Nc1nc2ccc3[nH]ncc3c2c2c1CCCC2`, the growth in experiment [1] was 11%; in experiment [2] it was -9.88% (active); in experiment [3], 6.3% (active); in experiment [4], 1.68% (active); in experiment [5], 7.3% (active); in experiment [6] it was 1.33% (active). In addition, the growth in experiment [7] is 9.63% (active); in experiment [8], -1.31% (active).

Consider `COc1ccc(-c2nn(-c3ccc(Cl)cc3)cc2-c2nc3ccccc3[nH]2)cc1`, for which the growth in experiment [1] was 87.9%; in experiment [2], 113%; in experiment [3], 97.7%; in experiment [4], 84.6%; in experiment [5], 74.3%; in experiment [6] it was 87%. Also, the growth was 109% in experiment [7] and 102% in experiment [8].

In the case of `COc1cccc(-c2nc3sccn3c2-c2ccnc(NCCCNS(=O)(=O)c3c(Cl)cccc3Cl)c2)c1`, the growth in experiment [1] was 5.35% (active); in experiment [2] it was 43.2%; in experiment [3], 64.5%; in experiment [4], 76.8%; in experiment [5] it was 65.8%; in experiment [6], 52.6%. Further, the growth is 84.8% in experiment [7] and 68.2% in experiment [8].

On to `Cn1c(=O)c2c(nc3n(-c4ccc(Cl)cc4Cl)c(Sc4nc(-c5ccccc5)c(C#N)c(=O)[nH]4)cn23)n(C)c1=O`, for which the growth was 11.3% in experiment [1]; 72.6% in experiment [2]; 69.1% in experiment [3]; 30% in experiment [4]; 52.1% in experiment [5]; 18.6% in experiment [6]. Also, the figures for the growth in experiment [7] and in experiment [8] were 78.3% and 84.9%, respectively.

With `CC1(C)CC[C@]2(C(=O)Nc3ccccn3)CC[C@]3(C)C(=CC[C@@H]4[C@@]5(C)C/C(=C/c6cccnc6)C(=O)C(C)(C)[C@@H]5CC[C@]43C)[C@H]2C1`, the growth in experiment [1] is 12.8%; in experiment [2], 42.2%; in experiment [3], 38.3%; in experiment [4], 33.9%; in experiment [5], 11.4%; in experiment [6], 11.4%. Besides, the growth in experiment [7] is 40.4%; in experiment [8], 40.1%.

`C=CC(COC(c1ccccc1)(c1ccccc1)c1ccccc1)N(CC)CC` (stereo not given): the growth in experiment [1] was 54.8%; in experiment [2], 81.5%; in experiment [3] it was 61.2%; in experiment [4] it was 51.3%; in experiment [5] it was 33.4%; in experiment [6] it was 35.9%. For the same compound, the figures for the growth in experiment [7] and in experiment [8] were 63% and 54.6%, respectively.

As to `C=CC(=O)Nc1cccc(Nc2nc(SC)nc(-c3cccc([N+](=O)[O-])c3)c2C#N)c1`, the growth in experiment [1] was 42.7%; in experiment [2], 58.4%; in experiment [3] it was 53%; in experiment [4], 31.6%; in experiment [5] it was 28.5%; in experiment [6] it was 19.8%. The growth in experiment [7] was 48.2%; in experiment [8], 90.5%.

Consider `O=C1C=C(OCC=C(Cl)Cl)C(=O)c2ccccc21`, for which the growth in experiment [1] was 38.9%; in experiment [2], 78.6%; in experiment [3], -55.7% (active); in experiment [4], 78.3%; in experiment [5] it was 26.6%; in experiment [6], 21.8%. In addition, the growth in experiment [7] is 112%; in experiment [8], 91%.

Turning to `N#CN1CC[C@H](C(=O)Nc2cc3cc(C(N)=O)ccc3cn2)C1`, the growth in experiment [1] is -21.6% (active); in experiment [2] it was -5.54% (active); in experiment [3], 3.57% (active); in experiment [4], 6.39% (active); in experiment [5], 6.05% (active); in experiment [6], 1.69% (active). Also, the figures for the growth in experiment [7] and in experiment [8] were -1.56% (active) and 1.65% (active), respectively.

Consider `O=[N+]([O-])c1cnc(N2CCN(CC3CC3)CC2)nc1N1CCN(CC2CC2)CC1`, for which the growth is 100% in experiment [1]; 88.9% in experiment [2]; 98.1% in experiment [3]; 90.9% in experiment [4]; 96.4% in experiment [5]; 86% in experiment [6]. Moreover, the growth in experiment [7] is 99%; in experiment [8], 100%.

For `COc1ccc(-c2cc(C(=O)N=Nc3c(O)[nH]c4ccc(Br)cc34)no2)cc1`, the growth is 93.6% in experiment [1]; 107% in experiment [2]; 101% in experiment [3]; 93.7% in experiment [4]; 94.1% in experiment [5]; 91.6% in experiment [6]. For the same compound, the growth is 104% in experiment [7] and 100% in experiment [8].

As for `Nc1n[nH]c2cc(F)c([C@@H]3Nc4ccc5[nH]ncc5c4[C@H]4C5CCC(C5)[C@@H]34)cc12` (stereo not given in full), the growth is 97.6% in experiment [1]; -7.74% (active) in experiment [2]; -15.3% (active) in experiment [3]; 21.7% in experiment [4]; 16.3% in experiment [5]; -29.3% (active) in experiment [6]. The values for the growth in experiment [7] and in experiment [8] were 15.9% and 1.62% (active), respectively.

`CCCCn1c(-c2ccc(C(=O)O/N=C(\N)c3ccc4ccccc4c3)cc2)nc(-c2ccccc2)c1-c1ccccc1`: the growth in experiment [1] is 46.2%; in experiment [2], 87.9%; in experiment [3], 85.1%; in experiment [4], 80.1%; in experiment [5], 61.2%; in experiment [6] it was 60.8%. Further, the growth is 95.8% in experiment [7] and 76.7% in experiment [8].

Turning to `Cc1cc(N2CCCCC2)nc(NC2CCCC(Nc3ccnc4cc(Cl)ccc34)C2)n1` (stereo not given), the growth was -58.5% (active) in experiment [1]; -67% (active) in experiment [2]; -92% (active) in experiment [3]; -66.7% (active) in experiment [4]; -50.2% (active) in experiment [5]; -86.6% (active) in experiment [6]. In addition, the figures for the growth in experiment [7] and in experiment [8] were -62.3% (active) and -29.7% (active), respectively.

On to `CSc1nc(NCCN2CCOCC2)c(C#N)c(-c2cccc([N+](=O)[O-])c2)n1`, for which the growth in experiment [1] is 96.8%; in experiment [2] it was 94.2%; in experiment [3], 104%; in experiment [4] it was 99.8%; in experiment [5], 89.4%; in experiment [6] it was 98.8%. The growth in experiment [7] is 112%; in experiment [8], 98.7%.

With `O=C1/C(=C/c2cn(-c3ccccc3)nc2-c2ccccc2)SC(=S)N1CCc1ccccc1`, the growth in experiment [1] is 96.5%; in experiment [2] it was 109%; in experiment [3], 97.6%; in experiment [4], 100%; in experiment [5], 95.3%; in experiment [6], 102%. The growth was 107% in experiment [7] and 100% in experiment [8].

`CN1CCN(c2ccc(Nc3c4ccccc4nc4ccccc34)cc2)CC1`: the growth was 102% in experiment [1]; 112% in experiment [2]; 110% in experiment [3]; 106% in experiment [4]; 99.1% in experiment [5]; 104% in experiment [6]. Further, the values for the growth in experiment [7] and in experiment [8] were 113% and 105%, respectively.

As for `CCCCCCN(CCCCCC)CCC(O)c1ccc2ccccc2c1` (stereo not given), the growth in experiment [1] was 34.4%; in experiment [2] it was 74.7%; in experiment [3] it was 68.3%; in experiment [4], 48.2%; in experiment [5] it was 26.6%; in experiment [6], 24.3%. The growth was 44.6% in experiment [7] and 56.2% in experiment [8].

In the case of `COc1ccc(-c2nc3ccc(-c4nc5ccc(N6CCN(c7ccc(F)cc7)CC6)cc5[nH]4)cc3[nH]2)cc1OC`, the growth in experiment [1] was 43.8%; in experiment [2] it was 76.3%; in experiment [3] it was 90.1%; in experiment [4], 46.5%; in experiment [5], 9.99% (active); in experiment [6], 11.2%. The growth in experiment [7] is 95.1%; in experiment [8], 95%.

As for `CC1=C[C@H]2c3c(c(O)c(O)c4oc(-c5ccccc5)cc(=O)c34)[C@H](c3cc(O)c(O)c4oc(-c5ccccc5)cc(=O)c34)[C@H]2C(C)(C)C1`, the growth is 4.7% (active) in experiment [1]; 0.289% (active) in experiment [2]; -32.9% (active) in experiment [3]; 7.43% (active) in experiment [4]; 9.62% (active) in experiment [5]; -56.3% (active) in experiment [6]. The growth in experiment [7] is 0.939% (active); in experiment [8] it was -14.9% (active).

Turning to `COc1ccc(CCNc2nc(SC)nc(-c3cccc([N+](=O)[O-])c3)c2C#N)cc1OC`, the growth in experiment [1] was 79.3%; in experiment [2], 42.2%; in experiment [3], 87.7%; in experiment [4], 92.9%; in experiment [5], 86.8%; in experiment [6] it was 82%. For the same compound, the results for the growth in experiment [7] and in experiment [8] were 93.6% and 99.1%, respectively.

Take `CCOC(=O)c1sc2nc(-c3cccc(O)c3)nc(N3CCOCC3)c2c1C`: the growth was 5.33% (active) in experiment [1]; 52.8% in experiment [2]; 63.5% in experiment [3]; 73.2% in experiment [4]; 55.5% in experiment [5]; 68.1% in experiment [6]. Besides, the results for the growth in experiment [7] and in experiment [8] were 78.2% and 63.3%, respectively.

With `COc1cc(C2CC(=O)c3ccccc3N2)cc(OC)c1OC` (stereo not given), the growth in experiment [1] is 92.6%; in experiment [2] it was 104%; in experiment [3] it was 105%; in experiment [4] it was 100%; in experiment [5], 96.8%; in experiment [6] it was 104%. In addition, the growth in experiment [7] was 109%; in experiment [8], 99.6%.

As for `O=C(Cc1ccc(/C=C/C(=O)c2ncc[nH]2)cc1)Nc1ccccc1`, the growth in experiment [1] is 39.9%; in experiment [2], 54.2%; in experiment [3] it was 57.3%; in experiment [4], 14.2%; in experiment [5], 9.95% (active); in experiment [6], 44.2%. Moreover, the growth in experiment [7] is 90.4%; in experiment [8], 12.8%.

As to `COc1ccc(/C=C/C(=O)c2cc(O)ccc2O)cc1`, the growth is 89.8% in experiment [1]; 90.4% in experiment [2]; 75.8% in experiment [3]; 100% in experiment [4]; 94% in experiment [5]; 97.4% in experiment [6]. Also, the figures for the growth in experiment [7] and in experiment [8] were 106% and 84.1%, respectively.

Turning to `COc1ccc(S(=O)(=O)N2CCCCC2)cc1NC(=O)c1[nH]c(C)c2c1CCCCC2=O`, the growth was 15.2% in experiment [1]; 50.1% in experiment [2]; 21.7% in experiment [3]; 54% in experiment [4]; 12.3% in experiment [5]; 17.6% in experiment [6]. In addition, the growth in experiment [7] was 15.8%; in experiment [8], 24.9%.

Values taken from PubChem BioAssay (NCI).
